Source: PubChem BioAssay (NCI)
Where “and” joins values, the source holds several entries; their conditions need not be identical. Identical values can stand only once. This is part of a sample that, as a whole, favours compounds with a hit. Of some 83,000 tested, about 20% had one in any assay.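 The endpoint reported here, percent growth, reads 100 for growth as untreated, 0 for no net growth and -100 for all cells dead.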 Calls of active or inactive are those of the source. Rule for the calls: active = growth percent below 10; inactive = the rest.

These compounds were tested on HL-60(TB) leukemia (assay: NCI-60 one-dose screen, 48 h (100 = growth as untreated, 0 = no growth, -100 = all killed)). Conditions: 10 µM unless noted.

Row | Compound | growth
1 | O=C(COc1ccc(NC(=O)Nc2ccc(Cl)c(Cl)c2)cc1)N=Nc1c(O)[nH]c2ccc(Cl)cc12 | -23% (active)
2 | Cn1cc(-c2cc(N)n3nc(-c4c[nH]c5ccccc45)cc3n2)c2cc(Br)cnc21 | -66.7% (active)
3 | Cc1ccc2nc3c(nc2c1)c1cc(I)ccc1n3CCN(C)C | 13.7% (inactive)
4 | O=C(Nc1ccc(Cl)c(C(F)(F)F)c1)N1CCN(c2cc(-c3cn(-c4ccccc4)nc3-c3cccc(O)c3)ccn2)CC1 | -34.3% (active)
5 | O=C(CNc1nc(-c2ccccc2)cs1)Nc1ccc(Br)cc1 | -40.4% (active)
6 | CC12CC[C@@H]3[C@]4(C)COC(c5cn[nH]c5-c5cccc(Cl)c5)O[C@@H]4CC[C@@]3(C)[C@@H]1CC(C1=CCOC1=O)O2 (stereo partly drawn) | 22.3% (inactive)
7 | O=c1[nH]c2ccccc2cc1CSc1ccc(Nc2nccc(-c3ccc4ccccc4c3)n2)cc1 | 92.5% (inactive)
8 | O=c1c2ccccc2nc(COc2ccccc2)n1/N=C/c1ccc(N2CCOCC2)cc1 | 100% (inactive)
9 | FC(F)(F)CN1CCN(CCn2c(C(F)(F)F)cc3c(Cl)ncnc32)CC1 | -65.2% (active)
10 | C#CCOc1cc(N(CC)CC)ccc1C(C(=O)NC(C)(C)C)N(C(=O)C1CCc2cc(F)ccc2O1)c1ccc(F)cc1F (stereo not drawn) | 6.7% (active)
11 | CC(=O)NNc1ccc2nnc(-c3ccc(Br)cc3)n2n1 | 97.5% (inactive)
12 | O=C(Cn1c(/C=C/c2ccc([N+](=O)[O-])cc2)nc2ccccc2c1=O)Nc1ccccc1 | 102% (inactive)
13 | O=C(NCCCCCCCCCC[P+](c1ccccc1)(c1ccccc1)c1ccccc1)c1ccc(-n2nc(-c3ccccc3O)nc2-c2ccccc2O)cc1 | -29.8% (active)
14 | CS(=O)(=O)Nc1cc(-c2ccc3ncnc(N4CCc5cc(F)c(Cl)cc54)c3c2)cnc1Cl | 14.3% (inactive)
15 | COc1c(F)ccc(C(=O)Nc2ccc3nc(NC(=O)C4CCCN(S(=O)(=O)c5ccc(C(C)(C)C)cc5)C4)sc3c2)c1F (stereo not drawn) | 66.9% (inactive)
16 | COc1ccc(/C=C/C(=O)c2ccc(S(=O)(=O)NCCNc3nc(Nc4ccc(F)cc4)nc(N(C)C)n3)cc2)cc1 | 17.2% (inactive)
17 | Cc1cc(=O)oc2cc(OCCCOc3ccc(/C=C/C(=O)Nc4ccccc4N)cc3)ccc12 | 1.53% (active)
18 | O=C(N/N=C/c1ccc(-c2ccc(O)cc2)s1)c1[nH]c2ccc(Br)cc2c1-c1ccccc1 | -12.4% (active)
19 | O=C(N=Nc1c(O)[nH]c2ccc([N+](=O)[O-])cc12)c1ccc2nc(-c3ccccc3)[nH]c2c1 | 84.7% (inactive)
20 | CCCCNC(=S)Nc1ccc(OCc2nc3ccccc3[nH]2)cc1 | 31.7% (inactive)
21 | Cc1ccc(CSc2nc(Cl)c(C#N)c(-c3ccc(F)cc3)n2)cc1 | 42% (inactive)

The compounds below were run on MDA-MB-468 breast in the same assay as above. Conditions: 10 µM unless noted.

Row | Compound | growth
22 | CN(C)C(=O)Oc1ccccc1-c1ccccc1 | 99.7% (inactive)
23 | O=C(O)C1(Br)CC12c1ccccc1-c1ccccc12 (stereo not drawn) | 98.7% (inactive)
24 | CCOc1ccc(/C=C/[N+](=O)[O-])cc1 | 35.4% (inactive)
25 | C=C1C(=O)OC2CC3(C)OC3C3OC3C3=CC(OC3=O)C12 (stereo not drawn) | 32.8% (inactive) and 65.2% (inactive)
26 | CC(=O)OC1CCC2(C)C(=CCC3C4CC(CN5CC5)C(=O)C4(C)CCC32)C1 (stereo not drawn) | 1.98% (active)
27 | Clc1ccc(COC(Cn2ccnc2)c2ccc(Cl)cc2Cl)cc1 (stereo not drawn) | 39.7% (inactive)
28 | CCC(CC)CC1(C)CC2(C)CCOC2OO1 (stereo not drawn) | 110% (inactive)
